Reference: PubChem BioAssay AID1159580 (chemical genetic matrix, 2015)
Hit rate of the full screen: of about 5,500 compounds, about 2,000 (36%) were called active. Not shown: some 18% with an inconclusive outcome. The list shows a part of the results. Values without a mark were called inactive. Rule as the data show it: active = normalized growth mostly below about 0.91 (no sharp cut-off); inconclusive = no clear call, values can overlap the other calls; inactive = mostly above about 0.92.

Assay: chemical genetic growth profiling, strain panel (AID 1159580);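 also: tested at 20 µM; growth read once vehicle control cultures reached saturation at 30 °C; 1 = growth at the plate median or of vehicle wells; lower values mean less growth of the strain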
Details: growth OD

SMILES: Cc1ccc2c(c1)CC[C@H]1CC(=O)CC[C@]21C
- normalized growth (S. cerevisiae deletion strains, locus YKL009W, strain mrt4, active compounds read low): 0.982
- normalized growth (S. cerevisiae deletion strains, locus YKL068W, active compounds read low): 0.991
- normalized growth (S. cerevisiae deletion strains, locus YKL085W, strain MDH1 (second series), active compounds read low): 0.973
- normalized growth (S. cerevisiae deletion strains, locus YKL085W, strain MDH1, active compounds read low): 0.973
- normalized growth (S. cerevisiae deletion strains, locus YKL160W, strain elf1, active compounds read low): 1.01
- normalized growth (S. cerevisiae deletion strains, locus YKL190W, strain CNB1, active compounds read low): 0.997
- normalized growth (S. cerevisiae deletion strains, locus YKR001C, strain vps1, active compounds read low): 0.953
- normalized growth (S. cerevisiae deletion strains, locus YKR026C, strain gcn3, active compounds read low): 1.01
- normalized growth (S. cerevisiae deletion strains, locus YKR091W, strain srl3, active compounds read low): 1
- normalized growth (S. cerevisiae deletion strains, locus YLL001W, strain dnm1, active compounds read low): 0.999
- normalized growth (S. cerevisiae deletion strains, locus YLL026W, active compounds read low): 1.01
- normalized growth (S. cerevisiae deletion strains, locus YLL041C, strain sdh2, active compounds read low): 0.991
- normalized growth (S. cerevisiae deletion strains, locus YLR027C, strain aat2, active compounds read low): 0.989
- normalized growth (S. cerevisiae deletion strains, locus YLR039C, strain RIC1, active compounds read low): 0.925
- normalized growth (S. cerevisiae deletion strains, locus YLR058C, strain SHM2, active compounds read low): 0.998
- normalized growth (S. cerevisiae deletion strains, locus YLR102C, strain apc9, active compounds read low): 0.983
- normalized growth (S. cerevisiae deletion strains, locus YLR113W, strain HOG1, active compounds read low): 0.975
- normalized growth (S. cerevisiae deletion strains, locus YLR221C, strain rsa3, active compounds read low): 0.995
- normalized growth (S. cerevisiae deletion strains, locus YLR258W, strain gsy2, active compounds read low): 1
- normalized growth (S. cerevisiae deletion strains, locus YLR262C, strain YPT6 (second series), active compounds read low): 0.942
- normalized growth (S. cerevisiae deletion strains, locus YLR262C, strain YPT6, active compounds read low): 0.917
- normalized growth (S. cerevisiae deletion strains, locus YLR268W, strain sec22, active compounds read low): 1.01
- normalized growth (S. cerevisiae deletion strains, locus YLR320W, strain mms22, active compounds read low): 0.977
- normalized growth (S. cerevisiae deletion strains, locus YLR330W, strain CHS5, active compounds read low): 0.991
- normalized growth (S. cerevisiae deletion strains, locus YLR342W, strain FKS1 (second series), active compounds read low): 0.94
- normalized growth (S. cerevisiae deletion strains, locus YLR342W, strain FKS1, active compounds read low): 0.997
- normalized growth (S. cerevisiae deletion strains, locus YLR357W, strain rsc2, active compounds read low): 1.01
- normalized growth (S. cerevisiae deletion strains, locus YLR370C, strain arc18, active compounds read low): 1.02
- normalized growth (S. cerevisiae deletion strains, locus YLR371W, strain rom2, active compounds read low): 0.972
- normalized growth (S. cerevisiae deletion strains, locus YLR384C, strain iki3, active compounds read low): 1.01
- normalized growth (S. cerevisiae deletion strains, locus YLR418C, strain cdc73, active compounds read low): 0.923
- normalized growth (S. cerevisiae deletion strains, locus YML016C, strain PPZ1, active compounds read low): 0.984
- normalized growth (S. cerevisiae deletion strains, locus YML032C, strain rad52, active compounds read low): 0.972
- normalized growth (S. cerevisiae deletion strains, locus YML120C, strain ndi1, active compounds read low): 0.986
- normalized growth (S. cerevisiae deletion strains, locus YML124C, strain tub3, active compounds read low): 0.98
- normalized growth (S. cerevisiae deletion strains, locus YMR058W, strain fet3, active compounds read low): 1.01
- normalized growth (S. cerevisiae deletion strains, locus YMR078C, strain ctf18, active compounds read low): 0.969
- normalized growth (S. cerevisiae deletion strains, locus YMR125W, strain sto1, active compounds read low): 1
- normalized growth (S. cerevisiae deletion strains, locus YMR129W, active compounds read low): 1.01
- normalized growth (S. cerevisiae deletion strains, locus YMR205C, strain PFK2, active compounds read low): 1
- normalized growth (S. cerevisiae deletion strains, locus YMR223W, strain ubp8, active compounds read low): 0.966
- normalized growth (S. cerevisiae deletion strains, locus YMR231W, strain pep5, active compounds read low): 0.997
- normalized growth (S. cerevisiae deletion strains, locus YMR263W, strain SAP30, active compounds read low): 1.01
- normalized growth (S. cerevisiae deletion strains, locus YMR307W, strain GAS1, active compounds read low): 0.908
- normalized growth (S. cerevisiae deletion strains, locus YNL067W, strain RPL9B, active compounds read low): 0.999
- normalized growth (S. cerevisiae deletion strains, locus YNL071W, strain lat1, active compounds read low): 0.999
- normalized growth (S. cerevisiae deletion strains, locus YNL128W, strain TEP1, active compounds read low): 1.01
- normalized growth (S. cerevisiae deletion strains, locus YNL153C, strain GIM3, active compounds read low): 1.02
- normalized growth (S. cerevisiae deletion strains, locus YNL183C, strain NPR1, active compounds read low): 0.907
- normalized growth (S. cerevisiae deletion strains, locus YNL209W, strain ssb2, active compounds read low): 0.998
- normalized growth (S. cerevisiae deletion strains, locus YNL233W, strain BNI4, active compounds read low): 0.979
- normalized growth (S. cerevisiae deletion strains, locus YNL248C, strain rpa49, active compounds read low): 0.99
- normalized growth (S. cerevisiae deletion strains, locus YNL250W, strain rad50, active compounds read low): 0.979
- normalized growth (S. cerevisiae deletion strains, locus YNL271C, strain bni1, active compounds read low): 0.96
- normalized growth (S. cerevisiae deletion strains, locus YNL298W, strain CLA4, active compounds read low): 0.987
- normalized growth (S. cerevisiae deletion strains, locus YNL307C, strain MCK1, active compounds read low): 0.889 (active)
- normalized growth (S. cerevisiae deletion strains, locus YNL322C, strain KRE1 (second series), active compounds read low): 1
- normalized growth (S. cerevisiae deletion strains, locus YNL322C, strain KRE1, active compounds read low): 1
- normalized growth (S. cerevisiae deletion strains, locus YNR049C, strain mso1, active compounds read low): 1
- normalized growth (S. cerevisiae deletion strains, locus YNR052C, strain pop2, active compounds read low): 0.976
- normalized growth (S. cerevisiae deletion strains, locus YOL006C, strain TOP1, active compounds read low): 0.878
- normalized growth (S. cerevisiae deletion strains, locus YOL012C, strain htz1): 1.46
- normalized growth (S. cerevisiae deletion strains, locus YOL147C, strain pex11, active compounds read low): 0.981
- normalized growth (S. cerevisiae deletion strains, locus YOR001W, strain rrp6, active compounds read low): 0.981
- normalized growth (S. cerevisiae deletion strains, locus YOR061W, strain CKA2, active compounds read low): 0.998
- normalized growth (S. cerevisiae deletion strains, locus YOR069W, strain VPS5, active compounds read low): 0.998
- normalized growth (S. cerevisiae deletion strains, locus YOR070C, strain gyp1, active compounds read low): 1
- normalized growth (S. cerevisiae deletion strains, locus YOR080W, strain dia2, active compounds read low): 0.994
- normalized growth (S. cerevisiae deletion strains, locus YOR083W, strain WHI5, active compounds read low): 1
- normalized growth (S. cerevisiae deletion strains, locus YOR106W, strain vam3, active compounds read low): 0.998
- normalized growth (S. cerevisiae deletion strains, locus YOR136W, strain idh2, active compounds read low): 0.993
- normalized growth (S. cerevisiae deletion strains, locus YOR144C, strain elg1, active compounds read low): 0.976
- normalized growth (S. cerevisiae deletion strains, locus YOR184W, strain ser1, active compounds read low): 0.895
- normalized growth (S. cerevisiae deletion strains, locus YOR231W, strain MKK1, active compounds read low): 0.981
- normalized growth (S. cerevisiae deletion strains, locus YOR265W, strain rbl2, active compounds read low): 1
- normalized growth (S. cerevisiae deletion strains, locus YOR270C, strain vph1, active compounds read low): 0.889
- normalized growth (S. cerevisiae deletion strains, locus YOR290C, strain snf2, active compounds read low): 1.01
- normalized growth (S. cerevisiae deletion strains, locus YOR316C, strain cot1, active compounds read low): 0.982
- normalized growth (S. cerevisiae deletion strains, locus YPL051W, strain arl3, active compounds read low): 1.01
- normalized growth (S. cerevisiae deletion strains, locus YPL055C, strain LGE1, active compounds read low): 0.99
- normalized growth (S. cerevisiae deletion strains, locus YPL078C, strain atp4, active compounds read low): 0.993
- normalized growth (S. cerevisiae deletion strains, locus YPL106C, strain sse1, active compounds read low): 1.03
- normalized growth (S. cerevisiae deletion strains, locus YPL240C, strain hsp82, active compounds read low): 1
- normalized growth (S. cerevisiae deletion strains, locus YPL241C, strain CIN2, active compounds read low): 0.993
- normalized growth (S. cerevisiae deletion strains, locus YPL256C, strain CLN2, active compounds read low): 0.965
- normalized growth (S. cerevisiae deletion strains, locus YPR119W, strain clb2, active compounds read low): 0.98
- normalized growth (S. cerevisiae deletion strains, locus YPR141C, strain kar3, active compounds read low): 0.976
- normalized growth (S. cerevisiae deletion strains, locus YPR163C, strain tif3, active compounds read low): 0.974
- normalized growth (S. cerevisiae deletion strains, locus YPR167C, strain met16, active compounds read low): 0.982
- normalized growth (S. cerevisiae deletion strains, strain wtn01, active compounds read low): 0.975
- normalized growth (S. cerevisiae strains, strain wild type, active compounds read low): 0.994
